# In PubChem BioAssay (NCATS):
# Inconclusive results are not listed. The source made the active and inactive calls. Unless noted, calls come from the whole dose curve; as a rule, active = well fitted curve in the direction sought with a large enough effect; inconclusive = small, poorly fitted or top-dose-only effect, or another doubt; inactive = no such curve, though single readings can be large; an effect the other way counts as inactive or inconclusive.
# Key:
# [1] = molecular target: Lysosomal acid glucosylceramidase (Homo sapiens) (UniProt P04062); assay: Glucocerebrosidase-p2 (AID 348; in the data active = potency below about 10 µM; note: potency is the fitted concentration of half-maximal effect); conditions: purified GBA, blue fluorogenic substrate, 40 min
# Lysosomal acid glucosylceramidase (Homo sapiens), sequence (P04062 whole entry, looked up): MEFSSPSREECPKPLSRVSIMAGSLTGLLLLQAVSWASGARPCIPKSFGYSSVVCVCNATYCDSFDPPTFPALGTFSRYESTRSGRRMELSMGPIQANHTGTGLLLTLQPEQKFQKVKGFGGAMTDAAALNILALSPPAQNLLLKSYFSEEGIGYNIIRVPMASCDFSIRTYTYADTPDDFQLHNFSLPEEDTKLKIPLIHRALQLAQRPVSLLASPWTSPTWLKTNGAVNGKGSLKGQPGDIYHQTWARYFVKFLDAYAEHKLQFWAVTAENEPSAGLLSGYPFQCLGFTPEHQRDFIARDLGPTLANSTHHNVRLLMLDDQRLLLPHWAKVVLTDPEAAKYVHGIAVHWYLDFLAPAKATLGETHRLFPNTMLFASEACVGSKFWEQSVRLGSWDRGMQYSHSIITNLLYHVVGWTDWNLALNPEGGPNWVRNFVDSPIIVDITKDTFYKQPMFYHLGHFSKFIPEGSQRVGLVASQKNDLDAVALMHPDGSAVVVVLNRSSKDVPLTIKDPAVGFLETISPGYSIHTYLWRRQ
# Summary of the method: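 Normal human glucocerebrosidase (0.2 nM) with blue fluorogenic substrate (80 uM final) in citrate/phosphate pH 5.9 with 10mM sodium taurocholate, 0.01% tween-20; 40 min RT, NaOH/glycine stop; fluorescence Ex 365/Em 440; AC50 from a titration from 0.6 nM upwards.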
# [2] = NFAT Signaling Pathway (AID 444; active = well fitted curve in either direction with a large enough effect, not every such curve was filed as active;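 note: carbachol stimulus at about its EC50 of 1 µM final; % is set by controls: 0 for no effect and ±100 for the full control effect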); conditions: Jurkat NFAT-bla M1, carbachol, beta-lactamase ratio, 5 h; at 7.69 µM (top of the series) unless noted
# Summary of the method: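 Jurkat cells carrying an NFAT-driven β-lactamase reporter and co-transfected muscarinic M1 receptor were treated with compound plus carbachol (1 uM final, an EC50 level) for 5 h at 37 °C. CCF4 loading followed for 1 h at RT; 460/530 nm ratio gave %activity.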
# [3] = Stat Signaling Pathway (AID 446; active = well fitted curve in either direction with a large enough effect, not every such curve was filed as active;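 note: ME-180 cervical cancer cells given 40 pM IL-6 alongside compound; SIE-controlled beta-lactamase reporter measured as 460/530 nm FRET emission ratio; % is set by controls: 0 for no effect and ±100 for the full control effect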); conditions: ME-180 SIE beta-lactamase reporter, IL-6 stimulated, 5 h; at 7.69 µM (top of the series) unless noted
# Summary of the method: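 Overnight-plated ME-180 cells bearing a STAT Inducible Element beta-lactamase reporter; 5 h co-exposure to compound and 40 pM IL-6; values normalized to 300 pM IL-6 and 125 nM JAK inhibitor controls.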
# [4] = molecular target: Glucocorticoid receptor (Homo sapiens) (UniProt P04150); assay: GR-GFP Redistribution (AID 450;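 active = compounds whose dose series gives a full or clear partial fitted curve of increased nuclear translocation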; note: potency is the fitted concentration of half-maximal effect); conditions: U2OS GR-GFP nuclear translocation, laser cytometry, 2 h
# Glucocorticoid receptor (Homo sapiens), sequence (P04150 whole entry, looked up, the tested form may be a part): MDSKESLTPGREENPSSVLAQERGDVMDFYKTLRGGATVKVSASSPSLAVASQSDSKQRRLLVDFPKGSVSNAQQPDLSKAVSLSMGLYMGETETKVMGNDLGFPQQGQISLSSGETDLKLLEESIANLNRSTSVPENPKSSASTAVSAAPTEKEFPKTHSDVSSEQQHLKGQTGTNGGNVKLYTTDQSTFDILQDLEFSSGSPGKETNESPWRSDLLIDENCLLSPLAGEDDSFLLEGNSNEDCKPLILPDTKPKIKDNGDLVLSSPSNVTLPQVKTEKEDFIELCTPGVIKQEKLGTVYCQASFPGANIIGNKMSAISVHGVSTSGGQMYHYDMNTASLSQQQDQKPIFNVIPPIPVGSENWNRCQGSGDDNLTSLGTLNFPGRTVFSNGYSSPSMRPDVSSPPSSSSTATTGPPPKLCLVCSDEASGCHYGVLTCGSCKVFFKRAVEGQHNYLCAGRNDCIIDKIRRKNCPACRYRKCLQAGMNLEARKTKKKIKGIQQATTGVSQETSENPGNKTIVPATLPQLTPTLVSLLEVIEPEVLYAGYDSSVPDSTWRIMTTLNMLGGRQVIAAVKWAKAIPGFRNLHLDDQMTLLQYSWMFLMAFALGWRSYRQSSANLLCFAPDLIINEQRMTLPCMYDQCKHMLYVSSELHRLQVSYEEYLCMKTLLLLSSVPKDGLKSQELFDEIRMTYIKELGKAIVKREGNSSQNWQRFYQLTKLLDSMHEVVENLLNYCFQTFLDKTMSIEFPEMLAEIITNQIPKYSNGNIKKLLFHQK
# [5] = molecular target: Glucocorticoid receptor (Homo sapiens) (UniProt P04150); assay: GR-EFC Redistribution (AID 451; calls by dose curve; note: potency is the fitted concentration of half-maximal effect); conditions: CHO-K1 GR-EFC translocation, beta-gal luminescence, 2 h
# Summary of the method: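 CHO-K1 cells stably expressing nuclear-localized β-gal enzyme acceptor and GR fused C-terminally to the enzyme donor fragment; ligand-driven nuclear translocation restores β-gal by complementation. Compounds titrated up to 46 uM final, 2 h at 37 °C; luminescence read.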
# [6] = molecular target: Mitogen-activated protein kinase 10 (Mus musculus) (UniProt Q61831); assay: JNK3 AlphaScreen Assay (AID 530; active = well fitted curve in either direction with a large enough effect, not every such curve was filed as active;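 note: kinase came from lysate of stimulated human HepG2 cells; signal reports phosphorylation of biotinylated GST-cJun 1-79 at Ser73 with 10 µM ATP; % is set by controls: 0 for no effect and ±100 for the full control effect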)
# Summary of the method: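 Phosphorylation of biotinylated GST-cJun(1-79) at Ser73 is measured by AlphaScreen proximity luminescence. Enzyme is JNK3 in HepG2 lysates activated with interleukin-1beta and tumor necrosis factor alpha; ATP is 10 uM final.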
# [7] = molecular target: 3',5'-cyclic-AMP phosphodiesterase 4B (Homo sapiens) (UniProt Q07343); assay: qHTS Assay for Inhibitors of PDE-IV (AID 607; active = well fitted activation curve with a large enough effect in the main read-out, with a control signal flat, not every such curve was filed as active; note: % of control where 0% means no effect)
# 3',5'-cyclic-AMP phosphodiesterase 4B (Homo sapiens), sequence (Q07343 whole entry, looked up): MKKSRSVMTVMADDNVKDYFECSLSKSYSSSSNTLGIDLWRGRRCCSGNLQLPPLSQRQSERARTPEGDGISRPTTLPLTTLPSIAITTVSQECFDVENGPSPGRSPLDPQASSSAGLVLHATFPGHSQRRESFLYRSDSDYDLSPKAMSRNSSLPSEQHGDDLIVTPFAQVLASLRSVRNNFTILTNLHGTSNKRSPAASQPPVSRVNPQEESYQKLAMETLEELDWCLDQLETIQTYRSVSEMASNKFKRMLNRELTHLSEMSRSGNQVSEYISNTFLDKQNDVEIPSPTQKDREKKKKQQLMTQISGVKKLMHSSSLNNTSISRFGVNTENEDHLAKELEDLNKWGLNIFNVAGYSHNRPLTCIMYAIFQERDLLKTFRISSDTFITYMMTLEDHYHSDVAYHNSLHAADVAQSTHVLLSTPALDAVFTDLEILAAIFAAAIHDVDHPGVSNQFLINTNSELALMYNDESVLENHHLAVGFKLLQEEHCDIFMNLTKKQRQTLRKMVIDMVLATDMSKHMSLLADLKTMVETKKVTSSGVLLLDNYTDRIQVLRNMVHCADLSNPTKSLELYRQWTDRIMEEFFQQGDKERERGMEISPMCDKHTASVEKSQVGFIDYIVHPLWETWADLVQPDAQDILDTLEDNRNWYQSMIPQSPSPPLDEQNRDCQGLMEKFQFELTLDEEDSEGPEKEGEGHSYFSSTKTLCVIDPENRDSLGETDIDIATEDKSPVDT
# Summary of the method: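 Live HEK293 cells with a modified cyclic nucleotide-gated (CNG) channel report intracellular cAMP via membrane-potential dye fluorescence (ex 535/em 590 nm). Endogenous PDE-IV was targeted. Compounds were tested at up to 22.9 uM final; RO 20-1724 100 uM served as control.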
# [8] = qHTS Assay for Lipid Storage Modulators (AID 1519; calls by dose curve); conditions: Drosophila S3 cells, BODIPY lipid droplet/cell ratio, laser cytometry, cells loaded with oleic acid; for activity change, negative = inhibition: at 57.5 µM (top of the series)
# Summary of the method: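 Cells seeded at 5,000 per well were treated with compounds over a concentration series and loaded with oleic acid (400 uM, as added). Lipid droplet fluorescence (488 nm excitation, 500-530 nm channel) was read by laser-scanning cytometry and normalized to 20 uM Triacsin C.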
# [9] = molecular target: Dual specificity protein kinase CLK4 (Homo sapiens) (UniProt Q9HAZ1); assay: qHTS Assay for Inhibitors of CDC-like Kinase 4 (Kinase-Glo Assay) (AID 1770); note: % is set by controls: 0 for no effect and ±100 for the full control effect; nearly all actives have a fitted effect of over 65% in size
# Dual specificity protein kinase CLK4 (Homo sapiens), sequence (Q9HAZ1 whole entry, looked up): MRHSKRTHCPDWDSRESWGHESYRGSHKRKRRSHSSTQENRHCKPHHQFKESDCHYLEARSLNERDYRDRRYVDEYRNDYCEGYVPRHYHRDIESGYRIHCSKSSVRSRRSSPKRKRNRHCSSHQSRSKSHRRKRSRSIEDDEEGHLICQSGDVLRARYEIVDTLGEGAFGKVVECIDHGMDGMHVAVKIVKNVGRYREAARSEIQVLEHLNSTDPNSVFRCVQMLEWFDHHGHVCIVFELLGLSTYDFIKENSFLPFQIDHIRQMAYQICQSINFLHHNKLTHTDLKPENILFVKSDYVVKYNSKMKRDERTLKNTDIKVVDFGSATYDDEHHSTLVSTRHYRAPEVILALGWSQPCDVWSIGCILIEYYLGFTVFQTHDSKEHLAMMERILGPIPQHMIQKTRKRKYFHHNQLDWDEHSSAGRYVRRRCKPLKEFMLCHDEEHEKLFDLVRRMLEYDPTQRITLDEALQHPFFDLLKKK
# Summary of the method: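 Recombinant human Clk4 (25 nM) phosphorylated RS repeat peptide (100 uM) with 1 uM ATP in Tris pH 7.5/MgCl2/EGTA/DTT/Triton buffer for 4.5 h at room temperature. Residual ATP was quantified by Kinase-Glo luciferase luminescence.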
# [10] = molecular target: Dual specificity protein kinase CLK4 (Homo sapiens) (UniProt Q9HAZ1); assay: qHTS Assay for Inhibitors of CDC-like Kinase 4 (ADP-Glo Assay) (AID 1771); note: % is set by controls: 0 for no effect and ±100 for the full control effect; nearly all actives have a fitted effect of over 70% in size
# Summary of the method: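 ADP production was read by ADP-Glo luminescence after residual ATP depletion, following 1 h room-temperature reaction of 25 nM Clk4, 1 uM ATP and 100 uM RS peptide with MgCl2, EGTA, DTT and Triton X-100.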
# [11] = molecular target: Dual specificity protein kinase CLK4 (Homo sapiens) (UniProt Q9HAZ1); assay: qHTS Assay for Inhibitors of CDC-like Kinase 4 (ADP-FP Assay) (AID 1795); note: % is set by controls: 0 for no effect and ±100 for the full control effect; nearly all actives have a fitted effect of over 60% in size
# Summary of the method: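 Recombinant human Clk4 (6.25 nM) phosphorylated RS repeat peptide (100 uM) with 1 uM ATP in Tris pH 7.5/MgCl2/EGTA/DTT/Triton buffer for one hour. ADP was quantified by Transcreener competitive fluorescence polarization against an ADP calibration curve.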
# [12] = molecular target: Ubiquitin carboxyl-terminal hydrolase 1 (Homo sapiens) (UniProt O94782); assay: Inhibitors of USP1/UAF1: Pilot qHTS (AID 504865);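 note: rhodamine fluorescence freed from ubiquitin-rhodamine substrate followed over time; top concentration of the series differs between compounds; % is set by controls: 0 for no effect and ±100 for the full control effect; nearly all actives have a fitted effect of over 35% in size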
# Ubiquitin carboxyl-terminal hydrolase 1 (Homo sapiens), sequence (O94782 whole entry, looked up): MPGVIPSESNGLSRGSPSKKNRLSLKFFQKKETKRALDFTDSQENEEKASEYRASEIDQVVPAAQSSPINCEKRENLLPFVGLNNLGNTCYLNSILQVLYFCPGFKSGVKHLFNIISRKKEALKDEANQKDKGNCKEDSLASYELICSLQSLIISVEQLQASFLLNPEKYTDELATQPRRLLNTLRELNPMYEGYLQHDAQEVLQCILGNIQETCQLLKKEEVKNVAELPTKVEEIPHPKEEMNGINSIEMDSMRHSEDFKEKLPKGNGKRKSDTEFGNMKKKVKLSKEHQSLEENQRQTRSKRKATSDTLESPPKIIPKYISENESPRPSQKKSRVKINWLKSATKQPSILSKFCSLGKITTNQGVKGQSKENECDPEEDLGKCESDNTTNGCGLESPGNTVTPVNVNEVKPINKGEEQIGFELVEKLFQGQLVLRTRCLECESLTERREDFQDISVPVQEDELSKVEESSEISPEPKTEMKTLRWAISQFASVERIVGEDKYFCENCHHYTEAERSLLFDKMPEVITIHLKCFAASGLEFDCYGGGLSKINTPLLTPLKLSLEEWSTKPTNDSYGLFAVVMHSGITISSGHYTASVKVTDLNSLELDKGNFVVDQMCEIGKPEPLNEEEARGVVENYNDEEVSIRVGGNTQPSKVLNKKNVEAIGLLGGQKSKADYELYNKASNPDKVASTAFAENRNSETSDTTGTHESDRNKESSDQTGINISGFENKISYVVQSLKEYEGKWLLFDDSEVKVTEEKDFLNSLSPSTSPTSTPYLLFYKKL
# Summary of the method: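 USP1/UAF1 complex (1nM) preincubated with compound 15 min at room temperature, then Ub-Rho substrate (150nM final) added. Fluorescence read kinetically at 480/540 nm, 6 reads every 60 seconds. Buffer: 50mM HEPES pH 7.8, 0.5mM EDTA, 0.1 mg/ml BSA, 1mM TCEP, 0.01% Tween-20.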
# [13] = Primary qHTS for small molecule stabilizers of the endoplasmic reticulum resident proteome: Secreted ER Calcium Modulated Protein (SERCaMP) assay (AID 1508630); note: % is set by controls: 0 for no effect and ±100 for the full control effect
# Summary of the method: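 The SH-SY5Y reporter protocol was run at 3 concentrations up to 38.3 uM (primary) or 11 concentrations (follow-up): 16 h compound, 100 nM thapsigargin for 4 h, then extracellular luciferase luminescence.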
# [14] = AP1 Signaling Pathway (AID 357; active = well fitted curve in either direction with a large enough effect, not every such curve was filed as active); conditions: ME-180 AP-1-bla reporter, EGF-induced, beta-lactamase ratio, 5 h; at 7.69 µM (top of the series) unless noted
# Summary of the method: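 Modulation of EGF-driven AP-1 transcription was assessed with a beta-lactamase reporter in ME-180 cells. Compound and EC50 EGF were co-incubated 5 hours at 37 °C before 2.5-hour CCF4 loading at room temperature and dual-emission reading.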
# [15] = molecular target: Cytochrome P450 1A2 (Homo sapiens) (UniProt P05177); assay: p450-cyp1a2 (AID 410; calls by dose curve; note: potency is the fitted concentration of half-maximal effect;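 for activity change, negative = inhibition: -100% = full effect of reference inhibitor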)
# Cytochrome P450 1A2 (Homo sapiens), sequence (P05177 whole entry, looked up): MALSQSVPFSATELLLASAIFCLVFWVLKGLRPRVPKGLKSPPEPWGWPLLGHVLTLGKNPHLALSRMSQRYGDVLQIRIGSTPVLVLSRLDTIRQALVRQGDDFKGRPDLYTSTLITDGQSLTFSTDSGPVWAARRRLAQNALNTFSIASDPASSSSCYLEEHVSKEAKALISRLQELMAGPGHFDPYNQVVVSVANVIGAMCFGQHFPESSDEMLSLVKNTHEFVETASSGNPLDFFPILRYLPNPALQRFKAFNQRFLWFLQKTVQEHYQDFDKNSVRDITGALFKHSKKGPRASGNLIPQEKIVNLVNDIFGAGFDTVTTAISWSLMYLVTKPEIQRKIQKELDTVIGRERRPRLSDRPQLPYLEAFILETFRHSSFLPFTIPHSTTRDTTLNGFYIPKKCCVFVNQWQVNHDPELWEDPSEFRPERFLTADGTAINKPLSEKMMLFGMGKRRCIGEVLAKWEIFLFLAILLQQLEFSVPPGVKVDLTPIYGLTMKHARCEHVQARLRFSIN
# Summary of the method: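 Luminescent demethylation readout: Luciferin-ME (100uM, equal to Km) turned over by 20nM CYP1A2 for 60 min at room temperature after NADPH regeneration addition, following 10 min compound preincubation. Normalization used 57 uM furafylline as full inhibition.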
# [16] = molecular target: Cytochrome P450 3A4 (Homo sapiens) (UniProt P08684); assay: qHTS Assay for Inhibitors and Substrates of Cytochrome P450 3A4 (AID 884); note: nearly all actives have a fitted effect of over 50% in size; note: potency is the fitted concentration of half-maximal effect
# Cytochrome P450 3A4 (Homo sapiens), sequence (P08684 whole entry, looked up): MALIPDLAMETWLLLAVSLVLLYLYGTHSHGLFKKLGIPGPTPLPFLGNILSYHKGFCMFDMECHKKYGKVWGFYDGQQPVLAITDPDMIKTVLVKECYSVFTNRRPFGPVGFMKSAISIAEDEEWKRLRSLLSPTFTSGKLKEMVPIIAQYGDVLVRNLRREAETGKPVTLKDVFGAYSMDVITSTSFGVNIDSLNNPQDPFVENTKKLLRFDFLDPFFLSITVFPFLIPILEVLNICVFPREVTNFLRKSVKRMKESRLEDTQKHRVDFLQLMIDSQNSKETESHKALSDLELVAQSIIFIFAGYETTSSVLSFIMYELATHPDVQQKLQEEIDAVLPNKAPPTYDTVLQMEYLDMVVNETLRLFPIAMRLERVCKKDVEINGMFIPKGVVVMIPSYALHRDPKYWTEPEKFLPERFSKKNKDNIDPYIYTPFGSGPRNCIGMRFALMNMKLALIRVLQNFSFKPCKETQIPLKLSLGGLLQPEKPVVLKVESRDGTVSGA
# Summary of the method: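 Luminescent readout of luciferin produced by CYP3A4 (20 nM) dealkylation of Luciferin-PPXE, 25 uM (its KM). NADPH-driven reaction ran 60 min at RT after 10 min compound preincubation; data scaled to 57 uM ketoconazole as 100% inhibition.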
# [17] = molecular target: Cytochrome P450 3A4 (Homo sapiens) (UniProt P08684); assay: qHTS Assay for Activators of Cytochrome P450 3A4 (AID 885); note: nearly all actives have a fitted effect of over 65% in size
# Summary of the method: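 Using 20nM recombinant human CYP3A4 in potassium phosphate (200mM), substrate Luciferin-PPXE at 25uM, luminescent luciferin detection followed a 60-min RT NADPH reaction; data scaled to 57 uM ketoconazole.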
# [18] = qHTS Assay for Identification of Small Molecule Agonists for Hypoxia Response Element Signaling Pathway (AID 914; active = well fitted activation curve with a large enough effect in the signal ratio, with a control signal flat, not every such curve was filed as active; the % refers to the signal ratio; note: potency is the fitted concentration of half-maximal effect); conditions: ME-180 (cervical carcinoma) HRE-bla reporter, beta-lactamase ratio, CoCl2, 17 h; activation: stronger effect = higher value
# Summary of the method: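 Positive modulation of EC50 CoCl2-induced hypoxia response element signaling is measured in ME-180 cells with a beta-lactamase reporter. Compounds are titrated, incubation runs 17 hours, and %Activity derives from the blue/green ratio.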
# [19] = molecular target: Cytochrome P450 2C9 (Homo sapiens) (UniProt P11712); assay: qHTS Assay for Inhibitors and Substrates of Cytochrome P450 2C9 (AID 883); note: % is set by controls: 0 for no effect and ±100 for the full control effect; nearly all actives have a fitted effect of over 60% in size
# Cytochrome P450 2C9 (Homo sapiens), sequence (P11712 whole entry, looked up): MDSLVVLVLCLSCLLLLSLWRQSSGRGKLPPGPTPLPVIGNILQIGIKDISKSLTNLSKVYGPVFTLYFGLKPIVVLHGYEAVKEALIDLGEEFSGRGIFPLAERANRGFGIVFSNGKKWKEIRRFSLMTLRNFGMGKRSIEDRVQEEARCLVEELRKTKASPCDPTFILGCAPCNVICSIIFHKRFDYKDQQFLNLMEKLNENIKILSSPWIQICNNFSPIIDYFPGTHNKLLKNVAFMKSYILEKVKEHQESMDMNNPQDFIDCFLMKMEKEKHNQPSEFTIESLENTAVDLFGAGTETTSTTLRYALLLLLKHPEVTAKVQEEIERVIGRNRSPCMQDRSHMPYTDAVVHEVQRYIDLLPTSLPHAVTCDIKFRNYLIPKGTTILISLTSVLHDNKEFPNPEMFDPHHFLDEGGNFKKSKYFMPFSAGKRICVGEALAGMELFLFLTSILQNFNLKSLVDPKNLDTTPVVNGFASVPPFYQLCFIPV
# Summary of the method: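 Human CYP2C9 (10nM) hydroxylated Luciferin-H (100uM, at its KM) to luciferin in 25mM KPO4. Compound was preincubated 10 min at 37C, then NADPH regeneration started a 60 min reaction at 37C. Luminescence was read after detection reagent, normalized to 57uM sulphaphenazole.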
# [20] = measured here: cell count channel max response
# [21] = measured here: lipid channel max response
structure (smiles),measurement,setting,value
COc1ccc(-c2nc3cnc(Oc4ccccc4)nc3n(CCC#N)c2=O)cc1,Potency,[1],> 11.4 µM (inactive)
same,"activity change, negative = inhibition",[2],-15.1% (inactive)
same,"activity, negative = inhibition",[3],-20% (inactive)
same,Potency,[4],> 9.22 µM (inactive)
same,Potency,[5],> 46 µM (inactive)
same,outcome,[6],inactive
same,Potency,[7],inactive
same,"activity change, negative = inhibition",[8],1.13% (inactive)
same,max response,[8]; [20],-12.9%
same,max response,[8]; [21],-14%
same,Potency,[9],inactive
same,Potency,[10],inactive
same,Potency,[11],inactive
same,Potency,[12],inactive
same,Potency,[13],inactive
CCNc1ncc2nc(-c3ccccc3)c(=O)n(C[C@H]3CCCO3)c2n1,Potency,[1],> 11.4 µM (inactive)
same,"activity change, negative = inhibition",[14],0.0155% (inactive)
same,Potency,[4],> 9.22 µM (inactive)
same,Potency,[5],> 46 µM (inactive)
same,outcome,[6],inactive
same,"activity change, negative = inhibition",[8],-15.5% (inactive)
same,max response,[8]; [20],3.11%
same,max response,[8]; [21],-10%
same,Potency,[9],inactive
same,Potency,[10],inactive
same,Potency,[11],inactive
same,Potency,[12],inactive
same,Potency,[13],inactive
COc1cccc(Nc2ncc3nc(C)c(=O)n(Cc4cccs4)c3n2)c1,Potency,[1],> 11.4 µM (inactive)
same,Potency,[15],2.51 µM (active)
same,"activity change, negative = inhibition",[2],-29.6% (inactive)
same,"activity, negative = inhibition",[3],-12.1% (inactive)
same,Potency,[4],> 9.22 µM (inactive)
same,Potency,[5],> 46 µM (inactive)
same,outcome,[6],inactive
same,Potency,[16],3.98 µM (active)
same,Potency,[17],inactive
same,"activity change, negative = inhibition",[8],-16.2% (inactive)
same,max response,[8]; [20],12.9%
same,max response,[8]; [21],-8.07%
same,Potency,[9],inactive
same,Potency,[10],inactive
same,Potency,[11],inactive
same,Potency,[12],inactive
same,Potency,[13],inactive
CN1CCN(c2ncc3nc(-c4ccc(F)cc4)c(=O)n(Cc4cccs4)c3n2)CC1,Potency,[1],> 11.4 µM (inactive)
same,Potency,[15],25.1 µM (active)
same,Potency,[4],> 9.22 µM (inactive)
same,Potency,[5],> 46 µM (inactive)
same,Potency,[7],inactive
same,Potency,[16],inactive
same,Potency,[18],3.16 µM (active)
same,"activity change, negative = inhibition",[8],-3.43% (inactive)
same,max response,[8]; [20],8.36%
same,max response,[8]; [21],0.564%
same,Potency,[9],inactive
same,Potency,[10],inactive
same,Potency,[11],inactive
same,Potency,[12],inactive
same,Potency,[13],inactive
COc1cccc(Cn2c(=O)c(-c3cc(F)cc(F)c3)nc3cnc(N4CCN(C)CC4)nc32)c1,Potency,[1],> 11.4 µM (inactive)
same,Potency,[15],inactive
same,Potency,[5],> 46 µM (inactive)
same,outcome,[6],inactive
same,Potency,[7],inactive
same,Potency,[17],inactive
same,"activity change, negative = inhibition",[8],1.17% (inactive)
same,max response,[8]; [20],19%
same,max response,[8]; [21],18.2%
same,Potency,[9],inactive
same,Potency,[10],inactive
same,Potency,[11],inactive
same,Potency,[12],inactive
same,Potency,[13],inactive
O=c1c(-c2ccc(Cl)cc2)nc2cnc(N3CCOCC3)nc2n1-c1ccccc1,Potency,[1],> 11.4 µM (inactive)
same,Potency,[15],2 µM (active)
same,Potency,[4],> 9.22 µM (inactive)
same,Potency,[5],> 46 µM (inactive)
same,outcome,[6],inactive
same,Potency,[7],inactive
same,Potency,[19],inactive
same,"activity change, negative = inhibition",[8],-3% (inactive)
same,max response,[8]; [20],25.3%
same,max response,[8]; [21],19.1%
same,Potency,[9],inactive
same,Potency,[10],inactive
same,Potency,[11],inactive
same,Potency,[12],inactive
same,Potency,[13],inactive
